From PubChem
Compounds with a hit are over-represented: about 7.3% of the library has one in this group of screens.
NPC1 prom act = qHTS Assay for NPC1 Promoter Activators; Huh7 NPC1 promoter luciferase reporter, 24 h; AID 485313, 2010; 2.4% of 320,000 active; Potency, µM (doses to about 9.22 µM), hits mostly activators; also: nearly all actives have a fitted effect of over 60% in size
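Cells: Huh7 expressing luciferase under the NPC1 promoter, 1500/well. Seeded 2 h, compound added, incubated 24 h at 37 °C. Luciferase reagent, 10 min ambient, then luminescence.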
FLuc modulator = qHTS profiling assay for firefly luciferase inhibitor/activator using purifed enzyme and Km concentrations of substrates (counterscreen for miR-21 project); Potency, µM (doses to about 57.5 µM), actives largely listed as inhibitors; 6.9% of 360,000 active; purified FLuc, Km substrates, luminescence inhibition; also: nearly all actives have a fitted effect of over 55% in size
Target sequence (P08659 whole entry, looked up): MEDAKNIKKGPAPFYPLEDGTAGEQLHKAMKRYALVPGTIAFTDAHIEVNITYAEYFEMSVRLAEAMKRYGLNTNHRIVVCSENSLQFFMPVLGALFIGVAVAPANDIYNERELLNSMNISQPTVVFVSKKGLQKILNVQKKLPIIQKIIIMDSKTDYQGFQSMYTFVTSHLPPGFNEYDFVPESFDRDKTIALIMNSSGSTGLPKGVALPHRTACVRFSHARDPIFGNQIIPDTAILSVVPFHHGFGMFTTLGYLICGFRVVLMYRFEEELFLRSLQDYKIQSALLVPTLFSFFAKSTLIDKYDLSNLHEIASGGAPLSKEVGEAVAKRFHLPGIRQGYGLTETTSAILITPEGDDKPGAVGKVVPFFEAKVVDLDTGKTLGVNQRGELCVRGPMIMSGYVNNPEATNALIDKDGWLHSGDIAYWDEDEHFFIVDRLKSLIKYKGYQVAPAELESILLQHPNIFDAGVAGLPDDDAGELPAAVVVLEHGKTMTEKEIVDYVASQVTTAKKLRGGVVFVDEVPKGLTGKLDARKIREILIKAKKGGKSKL
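Purified P. pyralis luciferase (10nM final) with 10uM D-luciferin and 10uM ATP (Km levels) in 50mM Tris acetate pH 7.5, 10mM Mg acetate, 0.01% Tween-20, 0.05% BSA; qHTS 6-point titration, ~60 µM downward; luminescence read.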
Rab9 prom act = qHTS Assay for Rab9 Promoter Activators; Huh7 Rab9 promoter-luciferase reporter, luminescence, 24 h; Potency, µM (highest dose often 9.22 µM), hits mostly activators; 2.8% of 320,000 active; AID 485297, 2010; also: nearly all actives have a fitted effect of over 60% in size
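Huh7 cells stably carrying Rab9 promoter–luciferase reporter, plated 1500 cells/well, compound added after 2 h and incubated 24 h at 37 °C; luciferase luminescence then read after 10 min with detection reagent.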
Luc counter = Counterscreen for Luciferase (Kinase-Glo TM) Inhibition; Potency, µM (doses to about 38.3 µM), usual class: inhibitors; 0.28% of 200,000 active; Kinase-Glo luciferase, ATP luminescence, 8 min; also: nearly all actives have a fitted effect of over 60% in size
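Light output from Kinase-Glo luciferase with luciferin and 10 uM ATP in 50 mM imidazole pH 7.2, KCl, MgCl2, Tween 20, BSA; compound pin-delivered, 8-min ambient incubation, then luminescence read.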
SMN2 splice enh = qHTS Assay for Enhancers of SMN2 Splice Variant Expression | HEK293 SMN2-luciferase splicing reporter, luminescence, 30-36 h | Potency, µM (titrated, usually from 46.1 µM), most hits filed as activators | 2.8% of 210,000 active; also: nearly all actives have a fitted effect of over 55% in size
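HEK293 cells carry an SMN2 […]–luciferase reporter in which exon 7 inclusion puts luciferase in frame. Cells were plated 10-12 h before compound addition, then incubated 30-36 h at 37C. ONE-Glo luminescence was read; sodium butyrate at 4.5 mM final served as control.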
Numbers stand for hits; i = inactive; ? = inconclusive; nt = not tested or not shown; [ ] = dose if it differs, or a comment. Calls follow the shape of the dose curve; as a rule, active = well fitted curve in the direction sought with a large enough effect; inconclusive = small, poorly fitted or top-dose-only effect, or another doubt; inactive = no such curve, though single readings can be large; an effect the other way counts as inactive or inconclusive.

SMILES | NPC1 prom act | FLuc modulator | Rab9 prom act | Luc counter | SMN2 splice enh
O=C(CSc1nnc(COc2ccc(Cl)cc2Cl)o1)Nc1ccccn1 | i | ? | i | nt | nt
C=Cc1ccccc1C=C | nt | nt | nt | nt | i
O=C(NCC1CC1)c1ccccc1Cl | i | i | i | nt | nt
CCN(CC)c1ccc2cc(C(=O)Nc3ccccn3)c(=O)oc2c1 | 0.32µM | 0.54µM | 0.11µM | i | 2.8µM
COc1cc(/C=N/NC(=O)c2[nH]nc3c2CCc2ccccc2-3)ccc1O | i | 27µM | i | i | i
O=C(CO)N/N=C/c1ccc(Cl)cc1 | i | i | i | i | i
Nc1c(C(=O)Nc2ccccc2Cl)c2ccccn2c1C(=O)c1ccccc1 | nt | i | nt | nt | i
COc1ccccc1OCCNC(=O)CNC(=O)c1ccc(Cl)c(Cl)c1 | i | i | i | nt | nt
Cc1cccc(/C(N)=N/OC(=O)CCc2ccccc2)c1 | i | 21µM | ? | nt | nt
Cc1ccsc1/C=N/Nc1ncc(Cl)cc1Cl | 2.8µM | 2.7µM | ? | i | ?
CC(C)(C)c1ccc(NC(=O)c2ccc(=O)[nH]n2)cc1 | 0.71µM | 3µM | 0.79µM | nt | nt
CCc1ccc(CNC(=O)c2ccc(NC(=O)N3CC(C)Sc4ccccc43)cc2)cc1 (stereo unspecified) | nt | i | nt | nt | i
O=[N+]([O-])c1cccnc1NCCc1c[nH]c2ccccc12 | 3.5µM | ? | 2.5µM | nt | nt
Cc1ccc(C(c2c(O)cc(C)n(Cc3ccco3)c2=O)N2CCC(C)CC2)cc1 (stereo unspecified) | nt | i | nt | nt | nt
O=C(/C=C/c1ccco1)Nc1cccc(C(=O)Nc2ccccc2C(=O)O)c1 | i | 21.3µM | i | nt | nt
COC(=O)c1ccccc1NC(=O)Nc1ccc(C(=O)N2CCCC2)cc1 | i | i | i | i | i
COc1ccc(C(=O)NC(=S)Nc2nc(C)cc(C)n2)cc1Br | ? | 15µM | ? | nt | nt
COc1ccc(/C(C)=N/Nc2ccc(C(=O)O)cc2)cc1OC | 0.631µM | 6.75µM | 1.26µM | i | ?
COc1ccc(NC(=O)c2cc(-c3ccco3)on2)cc1OC | i | i | i | nt | nt
CCCC(C(=O)O)N1C(=O)/C(=C/c2cccn2C)SC1=S (stereo unspecified) | i | i | i | i | i
CCn1nc(NS(=O)(=O)c2cccc3nonc23)c2cc3ccc(C)cc3nc21 | i | 30.1µM | i | nt | nt
Cc1ccc(C)c(NC(=O)CSc2nc3nccnc3c(=O)n2CCc2c[nH]c3ccccc23)c1 | nt | i | nt | nt | nt
CC(=O)Nc1ccc(NC(=O)Nc2ccccc2C)cc1 | i | ? | i | i | nt
O=C(Nc1ccc(Cl)cc1)Nc1ccccc1C(=O)O | 0.35µM | 0.48µM | 0.45µM | 13µM | 13µM
COC(=O)c1c(NC(=O)Nc2ccc(Cl)cc2)sc(C)c1C | i | i | i | i | ?
SMILES | NPC1 prom act | FLuc modulator | Rab9 prom act | Luc counter | SMN2 splice enh
Oc1c(Br)cc(C2N=C(c3ccccc3)NO2)cc1Br (stereo unspecified) | i | 17µM | i | i | i
Nc1n[nH]c(-c2ccc(F)cc2)n1 | i | i | i | i | i
CCOC(=O)c1c(C)oc2c(Cl)cc(NS(=O)(=O)c3ccc(Cl)c(C)c3)cc12 | nt | ? | nt | nt | i
COc1cccc(C(=O)Nc2c(F)c(F)c(F)c(F)c2F)c1 | i | i | i | i | i
CN(CCC#N)C(=O)COC(=O)c1c2c(nc3ccccc13)/C(=C/c1ccco1)CC2 | ? | 11µM | ? | i | 22µM
Cc1ccc(-c2nc3ccccc3[nH]2)cn1 | ? | 15µM | ? | nt | nt
Cc1ccc(N=Cc2ccc(N(C)C)cc2)cc1 | i | ? | i | i | i
CCC(=O)c1ccc(N2CCCCCC2)c(F)c1 | i | 21µM | i | i | i
Cc1ccc(CN2CCSc3ccc(C(=O)Nc4cc(C)cc(C)c4)cc32)cc1 | nt | i | nt | nt | i
NC1=NC(=Nc2ccc(Br)cc2)c2ccccc21 | i | 8.5µM | i | i | i
CN1CCN(c2ccc(NC(=O)N3CCc4ccccc43)cc2)CC1 | 0.316µM | 0.757µM | 0.112µM | nt | nt
c1ccc(-c2csc(N3CCOCC3)n2)cc1 | ? | 15µM | ? | i | 11µM
CCOc1ccc(C(=O)NCCc2ccccc2)cc1 | 0.4µM | 1.1µM | 0.32µM | i | 3.5µM
